Experimental data reported in the supplement of paper PMC13380429.
Values without a mark were called inactive.

Test system: Vero E6 infected with SARS-CoV-2
Assay: inhibition of SARS-CoV-2 cytopathic effect; higher = more antiviral protection, active = above 15
Details: 48 h

Compound	inhibition of SARS-CoV-2 cytopathic effect (1 nM)	inhibition of SARS-CoV-2 cytopathic effect (8.33 nM)	inhibition of SARS-CoV-2 cytopathic effect (100 nM)	inhibition of SARS-CoV-2 cytopathic effect (833.33 nM)	inhibition of SARS-CoV-2 cytopathic effect (10000 nM)
CC(CN(C)C)C(C)(O)Cc1ccc(Cl)cc1 (stereo not given) [clobutinol]	-0.23%	2.65%	1.61%	-3.1%	-0.69%
C/C(=N\NC(=O)C(NC(=O)c1ccccc1)c1n[nH]c(=O)c2ccccc12)c1cccc(Br)c1 (stereo not given)	-0.71%	2.21%	0.8%	3.15%	4.46%
CC(=O)SCCC(=O)N1[C@H](C)CCC[C@@H]1C(=O)O [methiopril]	-1.78%	-1.6%	3.1%	0.4%	1.04%
O=C(O)[C@H]1O[C@@H](Oc2cc3oc(-c4ccccc4)cc(=O)c3c(O)c2O)[C@H](O)[C@@H](O)[C@@H]1O [baicalin]	2.44%	-0.79%	-1.89%	-5.03%	2.97%
O=C(NCC(=O)N1CC[C@H](N[C@H]2CC[C@@](O)(c3ccc(-c4ncccn4)cn3)CC2)C1)c1cccc(C(F)(F)F)c1	-4.52%	-2.69%	1.06%	-0.75%	-0.61%
Cc1cc(C#N)cc(C)c1Oc1nc(Nc2ccc(C#N)cc2)nc(N)c1Br [etravirine]	-0.95%	-0.81%	-2.15%	-5.24%	-2.04%
COc1cccc2c1C(=O)c1c(O)c3c(c(O)c1C2=O)C[C@@](O)(/C(CO)=N/NC(=O)CCCCCN1C(=O)C=CC1=O)C[C@@H]3O[C@H]1C[C@H](N)[C@H](O)[C@H](C)O1 [aldoxorubicin]	-2.6%	-0.32%	0.6%	4.67%	-1.37%
NC(=O)NCCC[C@H](N)C(=O)O [L-citrulline]	0.06%	-1.99%	1.8%	2.58%	1.61%
C[C@H](c1ccc(F)cc1CCCC(=O)O)N(c1cc(F)ccc1F)S(=O)(=O)c1ccc(Cl)cc1	-1.95%	-1.39%	-1.46%	-3.65%	-5.49%
CC1OC2(CS1)CN1CCC2CC1 (stereo not given) [cevimeline]	-0.26%	-0.65%	-1.15%	-0.01%	-1.57%
COc1cccc(-c2cc(F)ccc2[C@H]2Cc3nc(N)nc(C)c3C(=O)N2)n1	-0.35%	0.26%	-1.38%	-0.51%	-10.9%
Cc1nnc(C[C@@H]2C=C(c3ccc(Cl)cc3)c3ccccc3-n3c(C)nnc32)o1	1.71%	0.46%	2.65%	-4.91%	-11.7%
CCCCCCCCCCCCCCCC(=O)O[C@@H]1[C@@H](O)[C@@H](O)[C@@H]([C@H](NC(=O)[C@@H]2C[C@@H](CCC)CN2C)[C@H](C)Cl)O[C@@H]1SC [clindamycin-palmitate]	-0.87%	-2.61%	-3.02%	-0.74%	-3.94%
CNC(=O)c1ccc2cc([C@@]3(O)CCn4cncc43)ccc2c1 [orteronel]	3.23%	3.01%	4.35%	3.1%	2.53%
Clc1cccc(SC2CCNCC2)n1 [anpirtoline]	-4.7%	-4.88%	1.08%	0.38%	-4.79%
C[C@@H](CN1CCC(Cc2ccccc2)CC1)[C@@H](O)c1ccc(O)cc1	-1.15%	-0.92%	-0.78%	-2.61%	-5.49%
CC(=O)N1CCN(C)CC1 [1-acetyl-4-methylpiperazine]	4.74%	3.75%	3.95%	4.36%	-0.21%
O=C1C[C@@H](c2ccc(O)cc2)Oc2cc(O)ccc21	-0.59%	2.87%	2.13%	1.65%	12%
CCOC(=O)C1=C[C@@H](OC(CC)CC)[C@H](NC(C)=O)[C@@H](N)C1 [oseltamivir-phosphate]	-2.66%	-6.65%	-4.22%	-6.18%	0.67%
NC(=O)OCCCc1ccccc1 [phenprobamate]	0.89%	0.93%	-0.42%	-2.45%	-2.7%

Compound	inhibition of SARS-CoV-2 cytopathic effect (1 nM)	inhibition of SARS-CoV-2 cytopathic effect (8.33 nM)	inhibition of SARS-CoV-2 cytopathic effect (100 nM)	inhibition of SARS-CoV-2 cytopathic effect (833.33 nM)	inhibition of SARS-CoV-2 cytopathic effect (10000 nM)
Nc1ncnc2[nH]nc(Nc3ccc(F)cc3)c12	-2.32%	-2.2%	-2.66%	-0.59%	-5.26%
CC(C)(C)c1cc(C=C(C#N)C#N)cc(Br)c1O	0.94%	-0.19%	0.29%	-1.48%	4.93%
Cc1ccc(S(=O)(=O)OCC(=O)Nc2ccc(C(=O)O)c(O)c2)cc1 [STAT3-inhibitor-VI]	-0.14%	-0.23%	0.11%	-1.76%	1.39%
O=c1ccc2cc3ccoc3cc2o1 [psoralen]	-1.78%	1.39%	1.55%	0.22%	-0.41%
CCCn1c(=O)[nH]c2nc(-c3ccc(S(=O)(=O)N4CCN(c5ccc(Cl)cc5)CC4)cc3)[nH]c2c1=O	-0.12%	0.44%	-0.16%	1.71%	1.22%
CC(=O)OCC(=O)[C@@]1(O)CC[C@H]2[C@@H]3CCC4=CC(=O)C=C[C@]4(C)[C@@]3(F)[C@@H](O)C[C@@]21C [isoflupredone-acetate]	2.83%	2.61%	0.09%	1.17%	1.02%
C[C@H](Nc1ncnc2[nH]cnc12)c1cc2ccc(F)cc2nc1-c1ccccn1	0.375%	4.37%	4.2%	1.33%	-3.42%
CCOc1cc([C@@H](CS(C)(=O)=O)N2C(=O)c3cccc(NC(C)=O)c3C2=O)ccc1OC [apremilast]	2.28%	-0.67%	1.6%	-0.47%	-2.14%
Cc1ccc(C23CNCC2C3)cc1 (stereo not given) [bicifadine]	0.67%	-0.49%	0.91%	-1.53%	-0.3%
O=C(c1ccccc1)c1ccc2n1CCC2C(=O)O (stereo not given) [ketorolac]	-4.39%	-2.99%	-1.5%	2.44%	-4.37%
CC(C)OC(=O)CNC(=O)[C@H](CS)NC(=O)CC[C@H](N)C(=O)O [glutathione-monoisopropyl-ester]	-0.48%	2.43%	-0.65%	0.55%	2.32%
Cn1ncnc1COc1nn2c(-c3cc(F)ccc3F)nnc2cc1C(C)(C)C	3.33%	3.4%	3.15%	1.53%	0.81%
OCCN1CCN(CCCN2c3ccccc3C=Cc3ccccc32)CC1 [opipramol]	2.92%	1.37%	1.62%	-1.41%	-3.08%
C[C@H]1[C@H](NC(=O)/C(=N\OC(C)(C)C(=O)O)c2csc(N)n2)C(=O)N1S(=O)(=O)O [aztreonam]	3.78%	20% (active)	1.14%	-1.55%	0.92%
C[C@H](Cn1cnc2c(N)ncnc21)OCP(=O)(O)O [tenofovir]	-0.47%	-2.44%	-1.27%	0.5%	0.69%
CC1(C)CC(=O)C(C2C3=C(CC(C)(C)CC3=O)Oc3ccccc32)C(=O)C1 (stereo not given)	-0.63%	0.77%	-0.14%	1.93%	-2.4%
CC(C)(C)C1CCc2c(sc(NC(=O)c3ccco3)c2C(=O)O)C1 (stereo not given)	0.37%	3.15%	1.01%	0.8%	-2.29%
O=C1OCCN1/N=C/c1ccc([N+](=O)[O-])o1 [furazolidone]	2.49%	3.22%	2.2%	1.08%	0.23%
Clc1cccc(/C=N/N=C/c2cccc(Cl)c2)c1 [3,3'-dichlorobenzaldazine]	2.78%	1.74%	1.33%	1.92%	1.46%
